HCV inhibitor – HCV inhibition. actives 3.4% (n = 340,000). Huh7.5.1 HCVcc-Cre infection, luciferase reporter, 44 h. Potency, µM (highest dose often 41.8 µM), actives largely listed as inhibitors. AID 651820; active = well fitted inhibition curve with a large enough effect; inconclusive = small, poorly fitted or top-dose-only effect, or another doubt; inactive = no such curve, though single readings can be large or run the other way
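Infectious HCV cell culture screen: compound-treated cells (1,000/well, pre-plated 4 h) are infected with HCVcc-Cre at roughly 0.5 moi and grown 44 h. Infection is quantified by luciferase signal after 15 min substrate incubation at room temperature.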
VACV Venus inh – inhibitors of vaccinia virus (Venus reporter). Vaccinia virus Venus reporter expression, fluorescence. Potency, µM (series often up to 36.5 µM), usual class: inhibitors. actives 0.46% (n = 330,000); calls by dose curve; tested in A549 cells; also: nearly all actives have a fitted effect of over 30% in size
HCMV antiviral – blocks human cytomegalovirus replication; AID 1259415; activity change, negative = inhibition, % at 57.5 µM; HFF cells, HCMV-luciferase reporter, 72 h; hits give low values; actives 4.5% (n = 410,000); in the data active = activity change below about -60%; inconclusive = no clear call, values can overlap the other calls; inactive = above about -39%
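Human foreskin fibroblasts infected with luciferase-reporter HCMV at MOI 1 PFU/cell, compounds at two doses. Luciferase measured 72 h post infection; normalized to buffer-only basal and Salinomycin (10uM) controls.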
Lassa entry inh – Lassa virus entry inhibition. Lassa virus pseudotype entry inhibition, cell reporter. actives 1.2% (n = 300,000). Potency, µM (titrated, usually from 37.9 µM), most hits filed as inhibitors. AID 540256; calls by dose curve; tested in HEK293 cells; also: nearly all actives have a fitted effect of over 50% in size
Marburg entry inh – Marburg virus entry inhibition | AID 540276 | Marburg virus pseudotyped entry inhibition, cell reporter | Potency, µM (doses to about 37.8 µM), usual class: inhibitors | actives 1.8% (n = 300,000); calls by dose curve; tested in HEK293 cells
Vaccinia mCherry – vaccinia inhibition (mCherry reporter). Potency, µM (series often up to 36.5 µM), usual class: inhibitors. actives 0.63% (n = 310,000). Vaccinia virus mCherry reporter infection, fluorescence. AID 720579; calls by dose curve; tested in A549 cells; also: nearly all actives have a fitted effect of over 35% in size
Hits are given with their value; . = inactive; ? = inconclusive; / = no result shown; [ ] = remark or other dose. Most compounds without a hit are left out; they make up all but 7.8% or so of the library.

SMILES	HCV inhibitor	VACV Venus inh	HCMV antiviral	Lassa entry inh	Marburg entry inh	Vaccinia mCherry
COc1ccc(CC(N)c2csc(NC(=O)c3cc(C(C)(C)C)oc3C)n2)cc1 (stereo not given)	/	.	.	/	/	.
CCOc1ccc(CNC(=O)c2cnc3sc(N(CC)CC)nn3c2=O)cc1OC	/	.	.	.	/	.
O=C(CCCN1C(=O)/C(=C/c2cccs2)SC1=S)NNC(=O)c1cccnc1	.	/	?	/	/	/
COc1ccc(NC(=O)c2cccc(N3CCCS3(=O)=O)c2)cc1OC	/	.	.	?	/	.
Cc1cc(C)cc(OCCOCCn2c(-c3ccc(Cl)cc3)nc3ccccc3c2=O)c1	/	.	.	.	7.08µM	.
CCN(CC)c1ccc([N+](=O)[O-])cc1/C=N/NC(=O)CC#N	.	.	.	.	.	.
COc1cc(C(=O)N/N=C/c2cccc(Oc3ccccc3)c2)ccc1O	.	.	-78	.	.	.
CCN1C[C@@H]2[C@@H]3C(=O)N(Cc4ccccc4)C(=O)[C@@H]3[C@](Cc3ccccc3)(C1=O)N2C(=O)c1ccc(Cl)cc1	.	.	-69	/	/	.
O=C(NC12CC3CC(CC(C3)C1)C2)c1ccc(Br)o1	.	.	.	?	.	.
NC(=S)N/N=C/c1ccc(-c2cccc([N+](=O)[O-])c2)o1	?	5µM	.	.	.	4.5µM
Cc1nc(NC2=NCN(CCCN3CCOCC3)CN2)nc2c(C)cccc12	7.1µM	.	/	?	?	.
COc1ccc(-n2sc3c(c2=S)-c2cc(OC)ccc2NC3(C)C)cc1	?	?	-68	.	?	?
COc1ccccc1CN1CCN(Cc2ccc(Cl)cc2)CC1	.	.	?	.	11µM	.
Cc1ccc(NC(=O)C2CCN(S(=O)(=O)c3ccc(N4CCCC4=O)cc3)CC2)cc1Cl	10µM	.	-85.6	?	?	.
Cc1onc(NC(=O)CSCC(=O)O)c1Br	.	.	-73	.	.	.
CCO[C@H]1c2c(ccc3ccc(=O)oc23)OC(C)(C)[C@@H]1O	2.8µM	.	.	/	/	.
CC(C)C[C@@H](CO)N(Cc1ccccc1)S(=O)(=O)N(Cc1ccccc1)[C@@H](CO)CC(C)C	.	22.4µM	/	/	/	?
O=C(NC1CC1)c1ccc2c(Cl)c3c(nc2c1)CCCC3	.	/	-62	/	/	/
CCOC(=O)c1cnc2c(OC)cccc2c1N1CCN(c2ccccc2OC)CC1	?	.	.	?	?	?
CCc1ccc(C(=O)c2cn(CC(=O)Nc3cc(C)ccc3C)c3nc(C)ccc3c2=O)cc1	/	.	.	.	/	.
COc1cc(OC)cc(-c2c(-c3cccs3)c3cc(-c4ccc(OC)c(OC)c4)ccc3n2C)c1	?	.	.	/	/	.
COc1ccc(-c2oc3cc(O)c(OC)c(O)c3c(=O)c2OC)cc1	.	.	.	/	/	.
O=C(Nc1cccc(Cl)c1)c1cc(S(=O)(=O)N2CCCc3ccccc32)ccc1F	/	.	.	.	/	.
C#Cc1ccccc1C[C@]1(C(=O)OC)C=C[C@H](C)[C@@H](c2ccccc2Br)N1C(=O)C(F)(F)F	/	/	/	/	.	/
Cc1cc(C)cc(C(=O)Nc2cccc(NC(=O)c3ccco3)c2)c1	/	.	-73	.	.	.
SMILES	HCV inhibitor	VACV Venus inh	HCMV antiviral	Lassa entry inh	Marburg entry inh	Vaccinia mCherry
COC(=O)C1=C(C)N(Cc2ccc(C(F)(F)F)cc2)C(=NCc2ccc3c(c2)OCO3)NC1c1cccc(Cl)c1 (stereo not given)	/	/	-100	/	/	/
C[C@H]1C[C@@H](C)C(=O)[C@@H]([C@H](O)CC2CC(=O)NC(=O)C2)C1	?	0.32µM	-107	/	/	0.32µM
Cc1cc(S(=O)(=O)Nc2nc(CN3CCOCC3)nc3sc4c(c23)CCC4)cc(C)c1C	.	.	.	.	.	.
Cc1ccccc1CSc1ncc(CO)n1Cc1ccc(F)cc1	/	.	.	.	/	.
CCOC(=O)CN1C(=O)CC(C[C@@H](O)C2C[C@@H](C)C[C@H](C)C2=O)CC1=O (stereo not given in full)	/	.	/	/	/	.
C=C(CCN1C=C(C(=O)OCC)C(c2ccccc2)NC1=O)c1ccccc1 (stereo not given)	/	/	/	/	.	/
COc1cc2c(c(OC)c1OC)-c1c(cc(OC)c(OC)c1OC)C[C@](C)(O)[C@@H](C)C2	.	.	.	/	/	.
CN(C)c1ccc(/C=C/c2ccc3ccccc3[n+]2[O-])cc1	/	.	/	/	/	.
COc1ccc(/C=N\NC(=O)c2ccccc2Cl)cc1COc1c(F)c(F)c(F)c(F)c1F	2.2µM	?	.	?	?	?
Cc1ccc(NC(=O)c2cc(=O)c3ccccc3o2)cc1	?	/	.	?	.	/

Screens (PubChem)
